PubChem BioAssay (EPA / NIEHS)
Some structures have more than one record in an assay (separate samples or runs), and their calls can disagree. Activity calls are given as the source filed them. How the source made its calls: active means hit-call score of the fitted dose curve at least 0.9, where 1 is the maximum; inactive means score below 0.9.

assay: ATG_GLI_CIS: Attagene CIS-FACTORIAL HepG2 Assay for human Zinc Finger Protein GLI1 (AID 2282945); conditions: HepG2, Attagene cis-factorial reporter mRNA, GLI element; actives raise or lower the signal
Outline: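 HepG2 cells transiently transfected with cis-promoter multiplexed reporter units report endogenous transcription factor activity. After 24 h chemical exposure, reporter mRNA was quantified by RT-PCR, 6-FAM labelling, HpaI digestion and capillary electrophoresis, with bidirectional fitting against DMSO.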

Row | Structure (SMILES) | outcome | AC50
1 | O=S1(=O)OC(c2cc(Br)c(O)c(Br)c2)(c2cc(Br)c(O)c(Br)c2)c2ccccc21 | inactive | 
2 | Cc1cc(Cl)ccc1OCCCC(=O)O | inactive | 
3 | C#C[C@]1(O)CC[C@H]2[C@@H]3CCC4=CC(=O)CC[C@]4(C)[C@H]3CC[C@@]21C | inactive | 
4 | C[C@@H]1O[C@@H](O[C@H]2C[C@@H](O)[C@]3(CO)[C@H]4[C@H](O)C[C@]5(C)[C@@H](C6=CC(=O)OC6)CC[C@]5(O)[C@@H]4CC[C@]3(O)C2)[C@H](O)[C@H](O)[C@H]1O | inactive | 
5 | C[N+](C)(C)Cc1ccccc1 | inactive | 
6 | COP(=S)(OC)Oc1cc(Cl)c(I)cc1Cl | inactive | 
7 | O=c1oc2ccccc2c(O)c1C(CC(O)c1ccc(-c2ccc(Br)cc2)cc1)c1ccccc1 (centres undefined) | inactive | 46.3 µM (active)
8 | CN(N=O)C(N)=O | inactive | 
9 | O=S(=O)(F)C(F)(F)C(F)(F)C(F)(F)C(F)(F)F | inactive | 
10 | OCC(c1ccc(Cl)cc1)c1ccc(Cl)cc1 |  | 61.5 µM (active)
11 | CCCCC(CC)C(=O)Cl (centres undefined) | inactive | 
12 | C=CC(F)(C(F)(F)F)C(F)(F)C(F)(F)F (centres undefined) | inactive | 
13 | CN(C)CCN(C)C | inactive | 
14 | CCCCS(=O)(=O)Cl | inactive | 
15 | Fc1cccc(Cl)c1CCl | inactive | 
16 | Nc1ncn[nH]1 | inactive | 
17 | CC(=O)C(F)(F)C(F)(F)F | inactive | 
18 | C#CCOC(=O)/C=C(C)/C=C/CC(C)CCCC(C)C (centres undefined) | inactive | 
19 | OC(Cc1ccccc1Cl)(Cn1cncn1)C1(Cl)CC1 (centres undefined) | inactive | 

Row | Structure (SMILES) | outcome | AC50
20 | Cc1cc(C(F)(C(F)(F)F)C(F)(F)F)ccc1NC(=O)c1cccc(I)c1C(=O)NC(C)(C)CS(C)(=O)=O | inactive | 
21 | CCOc1ccc(N)cc1 | inactive | 
22 | O=C(NC(=O)c1c(F)cccc1F)Nc1cc(Cl)c(Oc2ncc(C(F)(F)F)cc2Cl)c(Cl)c1 | inactive | 
23 | CN(N=O)c1ccc([N+](=O)[O-])cc1 | inactive | 
24 | CCOC(=O)C(SP(=S)(OC)OC)c1ccccc1 (centres undefined) | inactive | 
25 | COC(F)(C(F)(F)C(F)(F)F)C(F)(C(F)(F)F)C(F)(F)F (centres undefined) | inactive | 
26 | OC(Cc1ccccc1Cl)(Cn1[nH]cnc1=S)C1(Cl)CC1 (centres undefined) | inactive | 
27 | CC(F)(F)CC(F)(F)F | inactive | 
28 | O=C/C(Cl)=C(/Cl)C(=O)O | inactive | 
29 | COc1nn(C(=O)NS(=O)(=O)c2ccccc2OC(F)(F)F)c(=O)n1C | inactive | 
30 | Cc1ccc(CCl)cc1 | inactive | 
31 | Cl[C@H]1OCCO[C@@H]1Cl | inactive | 
32 | NC(=O)CCl | inactive | 
33 | CC(C)[C@@H](Nc1ccc(C(F)(F)F)cc1Cl)C(=O)OC(C#N)c1cccc(Oc2ccccc2)c1 (some centres undefined) | inactive | 
34 | Cc1cc(C(C)(C)c2ccc(O)c(C)c2)ccc1O |  | 74.7 µM (active)
35 | CC1(C)[C@H](C(=O)O[C@H](C#N)c2cccc(Oc3ccccc3)c2)[C@@H]1/C=C(\Cl)C(F)(F)F | inactive | 
36 | ClCCCCl | inactive | 
37 | Cc1ccccc1OP(=O)(Oc1ccccc1)Oc1ccccc1 | inactive | 
38 | CCN(N=O)C(N)=O | inactive | 
